The values that follow come from PubChem BioAssay (Tox21).

The nature of experiment [1]: Nuclear factor erythroid 2-related factor 2/antioxidant responsive element (Nrf2/ARE) small molecule agonists: qHTS cell viability counter screen in human keratinocytes (AID 1919968; active = well fitted curve in the direction sought with a large enough effect in the repeat runs; an effect the other way counts as inactive or inconclusive; note: nearly all actives have a fitted effect of over 55% in size; note: potency is the fitted concentration of half-maximal effect). Summed up: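 Cells of the KeratinoSens line were plated at 1,500 per well and left for 5 h before compound transfer from DMSO stocks. After a 23 h incubation (37 C, 5% CO2), CellTiter-Fluor was added. Signal was taken as fluorescence intensity 1 h later.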
Background: In qHTS, concentration-response curves come from the screen itself.

Experiment [2] in a line: Nuclear factor erythroid 2-related factor 2/antioxidant responsive element (Nrf2/ARE) small molecule agonists: luciferase reporter gene qHTS assay in human keratinocytes (AID 1919969). Note: nearly all actives have a fitted effect of over 35% in size. Note: potency is the fitted concentration of half-maximal effect.
Experiment [3] has as its target Gonadotropin-releasing hormone receptor (Homo sapiens) (UniProt P30968). Put plainly: Human gonadotropin-releasing hormone receptor (GnRHR) small molecule agonists, calcium flux assay in GnRHR-HEK293 cells (AID 1920063). Note: nearly all actives have a fitted effect of over 35% in size. Summed up: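 Compounds dissolved in DMSO are pin-transferred onto dye-loaded GnRHR-HEK293 cells, which were seeded 18 h before at 37 C/5% CO2. Calcium signal is read as fluorescence intensity at 1 s intervals for 3 min.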

Experiment [4] has as its target KiSS-1 receptor (Homo sapiens) (UniProt Q969F8). Put plainly: Human kisspeptin (KISS1R) small molecule agonists, calcium flux assay in KISS1R-HEK293 cells (AID 1920064; active = well fitted curve in the direction sought with a large enough effect in the repeat runs; an effect the other way counts as inactive or inconclusive). The method, boiled down:
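Cell line: HEK293, stable human KISS1R. Dye loading 1 h at 37 C after 18 h culture. Read: kinetic fluorescence, 480/540 nm, 3 min at 1 s intervals.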
(In general: Calcium assays in cells follow changes in intracellular calcium, usually with a dye or a luminescent sensor.)

A short description of experiment [5]: p53 small molecule agonists, cell-based qHTS assay with human liver microsomes (AID 1963577). The method, boiled down:
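Compounds act here after metabolic activation: human liver microsomes and NADPH, both at 0.5 mg/mL final, were co-added to p53RE-bla cells. Incubation ran 16 h at 37 C, followed by LiveBLAzer detection.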

A short description of experiment [6]: p53 small molecule agonists, cell-based qHTS assay with rat liver microsomes (AID 1963578). Note: potency is the fitted concentration of half-maximal effect. Summed up:
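Read-out is beta-lactamase reporter fluorescence (LiveBLAzer, 2 h, room temperature, dark) in p53RE-bla cells treated 16 h at 37 C with compound, rat liver microsomes and NADPH, both 0.5 mg/mL final.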

The nature of experiment [7]: p53 small molecule agonists, cell-based qHTS assay with human liver microsomes: qHTS cell viability counter screen (AID 1963579). Note: nearly all actives have a fitted effect of over 45% in size. Note: potency is the fitted concentration of half-maximal effect. Summed up:
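Cells carrying the p53 response-element beta-lactamase reporter are treated for 16 h at 37 C with test compounds in the presence of human liver microsomes and NADPH (both 0.5 mg/mL final); ATP-based CellTiter-Glo luminescence then reports viability.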

Experiment [8] in a line: p53 small molecule agonists, cell-based qHTS assay: qHTS cell viability counter screen (AID 1963581). Note: nearly all actives have a fitted effect of over 45% in size. Summed up: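 ATP content measured by luminescence in HCT-116 p53RE-bla cells treated 16 h at 37 C, same wells as the reporter screen.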
A short description of experiment [9]: p53 small molecule agonists, cell-based qHTS assay (AID 1963582; active = well fitted activation curve with a large enough effect in the signal ratio in the repeat runs, not every such curve was filed as active; the % refers to the signal ratio). Summed up:
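16 h compound exposure (37 C) of p53 response element–bla cells, preceded by 5 h recovery at 37 C/5% CO2; read-out via LiveBLAzer B/G FRET substrate, 2 h RT, fluorescence intensity.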

Experiment [10] deals with 5-hydroxytryptamine receptor 2A (Homo sapiens) (UniProt P28223). In words: 5-hydroxytryptamine receptor 2A (HTR2A) small molecule antagonists, cell-based qHTS assay (AID 1963586). Note: nearly all actives have a fitted effect of over 45% in size. Summed up: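 CHO cells stably expressing human HTR2A were plated for 18 h at 37 C, then loaded with calcium dye for 1 h. Compounds were preincubated 5 min at room temperature before DOI (4 nM solution) was added. Kinetic fluorescence was read for 3 min.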

The target is the same in experiment [11]. Put plainly: 5-hydroxytryptamine receptor 2A (HTR2A) small molecule agonists, cell-based qHTS assay (AID 1963587). Note: nearly all actives have a fitted effect of over 30% in size. The method, boiled down: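 HTR2A-CHO cells, plated 18 h at 37 C/5% CO2, dye-loaded 1 h at 37 C; compounds in DMSO added by pin tool (agonist mode). Intracellular calcium flux read as kinetic fluorescence on FDSS over 2 min at 1 s intervals.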

Experiment [12] has as its target Muscarinic acetylcholine receptor M1 (Homo sapiens) (UniProt P11229). Put plainly: Cholinergic receptor muscarinic 1 (CHRM1) small molecule agonists, cell-based qHTS assay (AID 1963589). Note: nearly all actives have a fitted effect of over 35% in size. The method, boiled down:
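Homogeneous fluorescence calcium flux, agonist mode. Human M1-expressing CHO cells; compound dosed at 15 concentrations, three independent runs; signal sampled every 1 sec.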

Experiment [13] is described as follows: cAMP Responsive Elements (CRE) small molecule agonists, cell-based qHTS assay (AID 1963590). Summed up: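 HEK 293T cells stably bearing CRE-bla were plated at 2,000 cells per well and rested 18 h. Compounds, positive controls or DMSO were added for 3 h at 37 C. LiveBLAzer B/G substrate was then loaded for 2 h at room temperature.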
Experiment [14] addresses Beta-2 adrenergic receptor (Homo sapiens) (UniProt P07550). In words: Adrenergic beta2 receptor (ADRB2) small molecule antagonists, cell-based qHTS assay (AID 1963592). Note: series mostly up to about 92 µM; nearly all actives have a fitted effect of over 50% in size. The method, boiled down:
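Assay format: CHO-ADRB2 cells, 18-20hr seeding at 37C/5% CO2, then compound plus 1nM isoproterenol agonist mix for 0.5hr RT. Homogeneous time-resolved fluorescence cAMP detection after 1hr, expressed as 665/615 nm ratio.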

For experiment [15] the target is unchanged. In words: Adrenergic beta2 receptor (ADRB2) small molecule agonists, cell-based qHTS assay (AID 1963593).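 Note: CHO cells stably overexpressing human ADRB2.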 The method, boiled down: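 CHO cells stably over-expressing ADRB2 were plated overnight at 37C, then dosed with compounds plus a stimulation mix containing 100uM IBMX and 25uM Ro-20-1724 for 0.5hr at room temperature. cAMP was measured by HTRF competition, 1hr.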

For experiment [16], the target named is D(2) dopamine receptor (Homo sapiens) (UniProt P14416). Put plainly: Dopamine D2 receptor (DRD2) small molecule agonists, cell-based qHTS assay (AID 1963594). Note: nearly all actives have a fitted effect of over 35% in size. The method, boiled down: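 HEK293 cells stably expressing DRD2 were cultured 24 h at 37 C, then given Ro20-1724 (0.1 mM final) and compounds for 10 min at room temperature. NKH477 (200nM) was then added for 30 min. cAMP was read by HTRF.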

Experiment [17] shares this target. Put plainly: Dopamine D2 receptor (DRD2) small molecule antagonists, cell-based qHTS assay (AID 1963595; active = well fitted inhibition curve with a large enough effect in the signal ratio in the repeat runs, with a control signal flat; the % refers to the signal ratio). Summed up:
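Antagonism was scored as restored cAMP in HEK293-DRD2 cells. These cells were stimulated with 200 nM NKH477 and 12 nM quinpirole for 30 min at room temperature, in the presence of 0.1 mM Ro20-1724.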

Experiment [18] is described as follows: cAMP Responsive Elements (CRE) small molecule antagonists, cell-based qHTS assay (AID 1963591; active = well fitted inhibition curve with a large enough effect in the signal ratio in the repeat runs, not every such curve was filed as active; the % refers to the signal ratio; note: potency is the fitted concentration of half-maximal effect). The method, boiled down:
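First, CRE-bla HEK293T cells settled 18 h at 37 C. Next, compound and 0.25 uM final NKH477 were applied for 3 h. Last, LiveBLAzer B/G substrate was loaded for 2 h at room temperature.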

Experiment [19] can be described thus: p53 small molecule agonists, cell-based qHTS assay with rat liver microsomes: qHTS cell viability counter screen (AID 1963580). Note: nearly all actives have a fitted effect of over 45% in size. The method, boiled down:
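Counter screen for cytotoxicity under metabolic activation: rat liver microsomes and NADPH, 0.5 mg/mL final each, added with compounds to p53RE-bla HCT-116 cells; 16 h at 37 C, then ATP luminescence read.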

Experiment [20] has as its target Muscarinic acetylcholine receptor M1 (Homo sapiens) (UniProt P11229). In words: Cholinergic receptor muscarinic 1 (CHRM1) small molecule antagonists, cell-based qHTS assay (AID 1963588). Note: nearly all actives have a fitted effect of over 40% in size. The method, boiled down: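 Compounds were tested at 15 concentrations in three independent runs. Dye-loaded CHRM1-CHO cells were exposed 5 min at room temperature before stimulation by acetylcholine added at 50nM. Intracellular calcium was read kinetically on FDSS for 3 min.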

Several values for one entry are separate records, joined by “and”; a condition that tells them apart may be missing. Equal values may be shown once. Results filed as inconclusive are left out. Some structures have more than one record in an assay (separate samples or runs), and their calls can disagree. Activity calls are given as the source filed them. Unless noted, calls come from the whole dose curve.

D(2) dopamine receptor (Homo sapiens), sequence (P14416 whole entry, looked up): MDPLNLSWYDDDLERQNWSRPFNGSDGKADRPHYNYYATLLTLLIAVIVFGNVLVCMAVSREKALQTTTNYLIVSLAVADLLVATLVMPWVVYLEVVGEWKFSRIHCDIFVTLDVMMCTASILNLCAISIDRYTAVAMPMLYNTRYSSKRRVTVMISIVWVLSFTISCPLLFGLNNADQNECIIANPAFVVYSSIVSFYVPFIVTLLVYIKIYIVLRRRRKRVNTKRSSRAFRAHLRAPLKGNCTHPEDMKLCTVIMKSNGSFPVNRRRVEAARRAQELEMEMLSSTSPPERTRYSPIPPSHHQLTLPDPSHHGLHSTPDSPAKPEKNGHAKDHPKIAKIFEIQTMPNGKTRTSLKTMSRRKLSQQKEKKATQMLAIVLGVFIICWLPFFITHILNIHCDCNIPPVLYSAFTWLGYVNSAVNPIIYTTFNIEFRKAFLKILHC
Muscarinic acetylcholine receptor M1 (Homo sapiens), sequence (P11229 whole entry, looked up): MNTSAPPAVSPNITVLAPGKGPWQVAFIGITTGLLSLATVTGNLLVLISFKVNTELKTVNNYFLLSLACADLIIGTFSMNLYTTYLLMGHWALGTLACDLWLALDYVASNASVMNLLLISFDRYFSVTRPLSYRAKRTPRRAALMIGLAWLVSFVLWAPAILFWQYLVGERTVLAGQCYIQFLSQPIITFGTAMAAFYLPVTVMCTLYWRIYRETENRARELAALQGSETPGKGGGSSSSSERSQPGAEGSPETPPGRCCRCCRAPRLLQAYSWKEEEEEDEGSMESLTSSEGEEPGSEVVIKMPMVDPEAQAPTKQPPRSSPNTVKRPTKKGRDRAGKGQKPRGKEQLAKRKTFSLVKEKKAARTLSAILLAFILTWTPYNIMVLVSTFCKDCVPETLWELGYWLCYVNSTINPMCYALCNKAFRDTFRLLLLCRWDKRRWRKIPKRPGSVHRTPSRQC
Gonadotropin-releasing hormone receptor (Homo sapiens), sequence (P30968 whole entry, looked up): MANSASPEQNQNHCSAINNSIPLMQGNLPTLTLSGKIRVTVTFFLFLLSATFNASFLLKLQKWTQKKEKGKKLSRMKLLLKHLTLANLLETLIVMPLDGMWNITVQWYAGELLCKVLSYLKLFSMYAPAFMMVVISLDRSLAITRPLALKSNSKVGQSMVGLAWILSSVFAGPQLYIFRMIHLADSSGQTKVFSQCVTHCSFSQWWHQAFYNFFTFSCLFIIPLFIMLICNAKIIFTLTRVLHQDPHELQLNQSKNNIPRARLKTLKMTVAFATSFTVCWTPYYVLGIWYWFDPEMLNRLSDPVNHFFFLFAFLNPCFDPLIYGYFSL
5-hydroxytryptamine receptor 2A (Homo sapiens), sequence (P28223 whole entry, looked up): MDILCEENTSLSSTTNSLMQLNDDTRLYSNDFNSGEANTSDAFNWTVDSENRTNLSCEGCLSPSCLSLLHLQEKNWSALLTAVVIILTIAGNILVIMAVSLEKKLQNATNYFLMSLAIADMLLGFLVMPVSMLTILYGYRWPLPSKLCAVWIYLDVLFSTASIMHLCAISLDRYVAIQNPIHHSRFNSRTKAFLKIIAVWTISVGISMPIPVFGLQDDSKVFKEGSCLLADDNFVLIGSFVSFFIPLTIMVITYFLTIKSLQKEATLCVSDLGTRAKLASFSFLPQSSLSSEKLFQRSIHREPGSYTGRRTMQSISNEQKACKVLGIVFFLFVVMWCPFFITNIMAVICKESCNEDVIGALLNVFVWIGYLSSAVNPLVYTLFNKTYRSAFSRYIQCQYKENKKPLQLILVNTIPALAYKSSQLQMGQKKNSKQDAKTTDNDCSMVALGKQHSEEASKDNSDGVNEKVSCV
Beta-2 adrenergic receptor (Homo sapiens), sequence (P07550 whole entry, looked up): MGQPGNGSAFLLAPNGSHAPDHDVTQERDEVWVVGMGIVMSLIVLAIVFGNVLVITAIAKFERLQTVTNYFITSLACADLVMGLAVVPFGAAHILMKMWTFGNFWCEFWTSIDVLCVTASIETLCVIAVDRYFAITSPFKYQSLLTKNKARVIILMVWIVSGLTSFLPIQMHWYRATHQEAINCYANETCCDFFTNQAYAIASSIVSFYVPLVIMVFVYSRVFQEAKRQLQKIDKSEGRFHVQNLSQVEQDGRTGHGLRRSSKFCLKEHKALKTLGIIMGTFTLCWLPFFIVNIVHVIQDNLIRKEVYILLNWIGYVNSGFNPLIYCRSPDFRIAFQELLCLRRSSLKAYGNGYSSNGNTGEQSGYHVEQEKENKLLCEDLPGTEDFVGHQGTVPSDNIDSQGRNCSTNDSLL
KiSS-1 receptor (Homo sapiens), sequence (Q969F8 whole entry, looked up): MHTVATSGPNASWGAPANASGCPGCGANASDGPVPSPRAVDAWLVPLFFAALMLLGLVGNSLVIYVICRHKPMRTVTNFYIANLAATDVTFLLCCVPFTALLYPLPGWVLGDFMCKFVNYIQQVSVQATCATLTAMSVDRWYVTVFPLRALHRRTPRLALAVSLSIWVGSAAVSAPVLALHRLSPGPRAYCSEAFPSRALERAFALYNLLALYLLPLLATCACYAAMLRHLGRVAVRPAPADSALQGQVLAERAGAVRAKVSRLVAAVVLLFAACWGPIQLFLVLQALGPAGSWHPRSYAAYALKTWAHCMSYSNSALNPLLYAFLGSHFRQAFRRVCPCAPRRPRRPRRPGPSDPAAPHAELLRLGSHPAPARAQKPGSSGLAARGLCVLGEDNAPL

As to `Cc1cc(=O)oc2cc(O)ccc12`, the Potency result in experiment [1], in [2], in [3], in [4], in experiment [5] and in experiment [7] was “inactive” in each case. For the same molecule, the Potency entry in experiment [8], in [9], in [10], in experiment [11], in experiment [12] and in experiment [13] was “inactive” in each case. The Potency result in experiment [14], in [15], in experiment [16] and in experiment [17] was “inactive” in each case. In addition, the Potency in experiment [6] was 36.3 µM (active) and 22.9 µM (active).
With `CCN(CC)C(=S)SSC(=S)N(CC)CC`, the Potency was 96.9 nM (active) and 99.2 nM (active) and 29.8 µM (active) in experiment [1]; 1.19 µM (active) in [18]. Besides, the Potency result in experiment [2], in experiment [3], in [4], in experiment [14], in [15] and in experiment [16] was “inactive” each time. The Potency result in experiment [17] was “inactive”.
As to `CCCCC(CC)COC(=O)c1ccc(N(C)C)cc1` (configuration not stated), the Potency entry in experiment [1], in [3], in experiment [4], in experiment [5], in [6] and in experiment [19] was “inactive” throughout. The Potency result in [8], in [9], in experiment [10], in experiment [11], in [20] and in [12] was “inactive” in each case. Moreover, the Potency entry in experiment [13], in experiment [18], in [14], in experiment [15], in experiment [16] and in [17] was “inactive” each time. In addition, the Potency in [2] is 30.8 µM (active) and 54.5 µM (active) and inactive.
Consider `Cc1ccccc1Cl`, for which the Potency result in experiment [1], in experiment [2], in experiment [3], in [4], in [5] and in [6] was “inactive” each time. Moreover, the Potency entry in experiment [19], in [8], in experiment [9], in [10], in [11] and in experiment [20] was “inactive” each time. Besides, the Potency entry in experiment [12], in experiment [13], in experiment [18], in experiment [14], in experiment [15] and in experiment [16] was “inactive” throughout. Further, the Potency entry in experiment [17] was “inactive”.
As to `COc1ccc([N+](=O)[O-])cc1N`, the Potency entry in experiment [1], in experiment [2], in experiment [3], in experiment [5], in experiment [6] and in experiment [7] was “inactive” in each case. Further, the Potency entry in experiment [19], in experiment [8], in experiment [9], in experiment [10], in [20] and in experiment [12] was “inactive” in each case. The Potency entry in experiment [13], in experiment [18], in [14], in experiment [16] and in experiment [17] was “inactive” throughout.
On to `CS(=O)(=O)OCCCCOS(C)(=O)=O`, for which the Potency result in experiment [1], in [2], in experiment [3], in [5], in [6] and in experiment [7] was “inactive” each time. Besides, the Potency result in experiment [19], in [8], in [9], in [13], in [18] and in [14] was “inactive” throughout. Also, the Potency result in [15], in experiment [16] and in experiment [17] was “inactive” throughout.
For `CN(C)C(=O)Nc1ccc(Cl)c(Cl)c1`, the Potency entry in [1], in [2], in experiment [3], in [5], in experiment [6] and in experiment [7] was “inactive” throughout. The Potency result in experiment [19], in experiment [8], in experiment [9], in experiment [10], in experiment [20] and in experiment [12] was “inactive” throughout. In addition, the Potency result in experiment [13], in [18], in experiment [14], in experiment [16] and in experiment [17] was “inactive” each time.
With `O=C(O)c1ccccc1Nc1cccc(C(F)(F)F)c1`, the Potency result in experiment [1], in experiment [3], in experiment [4], in experiment [6], in experiment [19] and in experiment [8] was “inactive” each time. For the same molecule, the Potency result in [10], in [11], in [20], in [18], in experiment [14] and in experiment [15] was “inactive” in each case. The Potency result in experiment [16] and in [17] was “inactive” each time. For the same molecule, the Potency is 13.7 µM (active) and inactive in experiment [2]; 40.8 µM (active) and inactive in experiment [7].
On to `CC(=O)c1ccc(S(=O)(=O)NC(=O)NC2CCCCC2)cc1`, for which the Potency result in experiment [1], in experiment [2], in experiment [3], in [5], in experiment [6] and in [7] was “inactive” each time. In addition, the Potency entry in experiment [19], in [8], in experiment [9], in experiment [10], in experiment [11] and in experiment [20] was “inactive” throughout. For the same molecule, the Potency entry in [12], in experiment [18], in experiment [14], in [15], in experiment [16] and in experiment [17] was “inactive” each time.
